Data published in PubChem BioAssay (NCI).
Compounds without any hit were thinned out: in the full panel of roughly 79,000, 15% have a hit. A number with no mark means an inactive call. The source made the active and inactive calls. Cut-off read from the data, not from the text of the source: active = growth inhibition above about 70%; inactive = the rest.

How the values were obtained:
[1] = NCI Yeast Anticancer Drug Screen. Data for the rad50 strain (AID 155);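 note: 0% = growth of vehicle-only cultures of the same strain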; conditions: S. cerevisiae rad50 strain growth inhibition, active compounds read high
Outline: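 Cells are treated with compound, grown, and their growth is then scored against vehicle-only cultures of the same repair-deficient yeast strain.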

[2] = NCI Yeast Anticancer Drug Screen. Data for the mec2-1 strain (AID 157); conditions: S. cerevisiae mec2-1 strain, active compounds read high
Outline: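 Using mec2-1 yeast: add compound, measure growth, express inhibition versus vehicle-treated cultures.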

[3] = NCI Yeast Anticancer Drug Screen. Data for the sgs1 mgt1 strain (AID 161);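 note: 0% = growth of cultures given vehicle only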; conditions: S. cerevisiae sgs1 mgt1 strain, active compounds read high
Outline: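 Growth of a repair-deficient yeast mutant was monitored after compound treatment and expressed as inhibition relative to vehicle-treated cultures.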

[4] = NCI Yeast Anticancer Drug Screen. Data for the cln2 rad14 strain (AID 165);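 note: 0% = growth equal to vehicle treated cultures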; conditions: S. cerevisiae cln2 rad14 strain, active compounds read high
Outline: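 Yeast strain cln2 rad14, bearing defects in cell cycle control and DNA repair, serves as the test system; values reflect growth inhibition compared with vehicle.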

[5] = NCI Yeast Anticancer Drug Screen. Data for the bub3 strain (AID 167); conditions: S. cerevisiae bub3 mutant strain, active compounds read high
Outline: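 Part of a panel of yeast mutants defective in DNA damage repair or cell cycle regulation. Each strain is grown with compound, and inhibition is calculated relative to solvent-treated cultures.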

[6] = NCI Yeast Anticancer Drug Screen. Data for the mlh1 rad18 strain (AID 175); conditions: S. cerevisiae mlh1 rad18 strain growth inhibition, active compounds read high
Outline: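 Steps: expose repair-defective yeast to compound; measure growth; express inhibition against vehicle-treated controls.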

[7] = at 5.0 µM (retest, dose inferred, filed as 0.5)
[8] = at 50.0 µM (retest, dose inferred, filed as 5.0)

| SMILES | growth inhibition [1, 7] | growth inhibition [1, 8] | growth inhibition ([1]; at 50.0 µM) | growth inhibition [2, 7] | growth inhibition [2, 8] | growth inhibition ([2]; at 50.0 µM) | growth inhibition [3, 7] | growth inhibition [3, 8] | growth inhibition ([3]; at 50.0 µM) | growth inhibition [4, 7] | growth inhibition [4, 8] | growth inhibition ([4]; at 50.0 µM) | growth inhibition [5, 7] | growth inhibition [5, 8] | growth inhibition ([5]; at 50.0 µM) | growth inhibition [6, 7] | growth inhibition [6, 8] | growth inhibition ([6]; at 50.0 µM) |
| --- | --- | --- | --- | --- | --- | --- | --- | --- | --- | --- | --- | --- | --- | --- | --- | --- | --- | --- |
| CN(C)CCOc1ccc2c(c1)C(=O)/C(=C\c1ncc([N+](=O)[O-])n1C)C2 | 31% | 73% (active) | 54.1% | 21% | 89% (active) | 80.3% (active) | 21% | 67% | 77.4% (active) | 22% | 46% | 59% | 21% | 95% (active) | 34.8% | 50% | 78% (active) | 80.8% (active) |
| CC1CN(CC(O)c2ccc(Br)cc2)CC(C)O1 (configuration not stated) | 13% | 30% | 58.5% | 6% | 28% | 34.2% | 8% | 56% | 66.5% | 8% | 46% | 68.7% | 12% | 48% | 54.6% | 29% | 61% | 41.8% |
| Cc1c(CCl)c(=O)oc2c(C)c3occ(CCl)c(=O)c3cc12 | 6% | 12% | 80.1% (active) | 20% | 31% | 82.5% (active) | 17% | 42% | 84.5% (active) | 41% | 60% | 85.4% (active) | 28% | 57% | 87.5% (active) | 29% | 67% | 77.7% (active) |
| CCS(=O)(=O)/C=C(\C#Cc1ccccc1)c1ccccc1 | 9% | 84% (active) | 79.2% (active) | -1% | 95% (active) | 82.4% (active) | 5% | 90% (active) | 83.7% (active) | 12% | 81% (active) | 80.3% (active) | 11% | 99% (active) | 87.5% (active) | 6% | 94% (active) | 92.2% (active) |
| O=C(NCCCNCCNC(=O)c1cc(-c2ccccc2)nc2ccccc12)c1cc(-c2ccccc2)nc2ccccc12 | -22% | 93% (active) | 98.6% (active) | -12% | 98% (active) | 99.2% (active) | -4% | 89% (active) | 99.1% (active) | 28% | 94% (active) | 99.3% (active) | -23% | 99% (active) | 99.1% (active) | 5% | 98% (active) | 99.3% (active) |
| C/C(=C/c1ccccc1)C(=O)C1C(c2ccccc2)CC(O)C(C)C1c1ccccc1 (configuration not stated) | 11% | 86% (active) | 82.2% (active) | 1% | 81% (active) | 91.2% (active) | 10% | 86% (active) | 82.3% (active) | -4% | 89% (active) | 88.4% (active) | -5% | 82% (active) | 77.8% (active) | 16% | 90% (active) | 86.5% (active) |
| O=C1OC(c2ccccc2)CC1Cc1ccccc1 (configuration not stated) | -10% | -15% | 1.7% | -32% | 3% | -0.25% | -2% | 8% | -12.9% | 9% | -5% | -6.55% | -2% | 6% | 29.1% | -17% | -21% | -33.8% |
| O=S(=O)(Cl)c1ccc(Br)cc1 | 45% | 99% (active) | 37.3% | 68% | 100% (active) | -4.55% | 72% (active) | 99% (active) | 0.15% | 21% | 100% (active) | -76.1% | 84% (active) | 99% (active) | 9.25% | 28% | 99% (active) | 0.55% |
| C=CC[C@]1(C(C)C(OC(C)=O)c2ccc3c(c2)OCO3)C[C@@H](OC)C=CC1=O (some centres not stated) | 10% | 98% (active) | 10.5% | 10% | 98% (active) | -0.85% | 10% | 98% (active) | -0.2% | -3% | 98% (active) | -12.7% | 4% | 98% (active) | 1.4% | 9% | 98% (active) | 40% |
| CC(=O)c1ccc(Br)cc1NC1=CC(=O)c2ncccc2C1=O | 95% (active) | 95% (active) | 86.7% (active) | 88% (active) | 94% (active) | 91.2% (active) | 81% (active) | 96% (active) | 88.8% (active) | 77% (active) | 90% (active) | 88.3% (active) | 83% (active) | 95% (active) | 89.7% (active) | 87% (active) | 95% (active) | 87.3% (active) |
| O=c1ccccn1CCc1cccc2cc(O)ccc12 | -3% | -1% | 12.9% | -2% | 4% | 9.25% | -3% | -3% | 10.6% | -1% | -12% | -12.3% | 0% | 4% | 71% (active) | -3% | 3% | 23.2% |
| Cc1ccc(/C=C2\CN(C)CC3=C2NC(=S)NC3c2ccc(C)cc2)cc1 (configuration not stated) | 31% | 40% | 30.2% | 18% | 54% | 4.2% | -31% | 21% | 30.6% | 18% | 33% | 16.7% | -10% | 44% | 20.1% | 26% | 48% | 58.3% |
| C/C(Cl)=N\OC(=O)Nc1ccc(C)cc1 | 4% | 99% (active) | 55.6% | -2% | 99% (active) | 79.5% (active) | -26% | 91% (active) | 74.5% (active) | 4% | 86% (active) | 53.6% | 11% | 98% (active) | 74% (active) | -3% | 96% (active) | 60.4% |
| O=c1[nH]ccc(CNC23CC4CC(CC(C4)C2)C3)c1O | 5% | 11% | 49.9% | 10% | 33% | 21.4% | 18% | 67% | 61.9% | 10% | 11% | 39.9% | 7% | 49% | 36.4% | 6% | 38% | 81.5% (active) |
| CCCCCCCCCCCCCCCC[N+](C)(CCO)Cc1cnc[nH]1 (configuration not stated) | 97% (active) | 98% (active) | 90.2% (active) | 97% (active) | 99% (active) | 87.4% (active) | 98% (active) | 99% (active) | 90.8% (active) | 98% (active) | 99% (active) | 86.8% (active) | 99% (active) | 99% (active) | 88% (active) | 94% (active) | 98% (active) | 88.6% (active) |
| Cc1cc(Cl)ccc1OCC(=O)Oc1c(Cl)c(Cl)c(Cl)c(Cl)c1Cl | 7% | 36% | 65.8% | 8% | 13% | 73% (active) | 0% | 42% | 67.6% | -12% | 33% | 42.8% | -6% | 19% | 68.9% | 7% | 50% | 76% (active) |
| O=C1C2=C(Nc3cc([N+](=O)[O-])ccc3N2)OC1c1c2ccccc2cc2ccccc12 (configuration not stated) | 89% (active) | 98% (active) | 93.5% (active) | 70% (active) | 99% (active) | 66.4% | 70% (active) | 99% (active) | 96% (active) | 62% | 98% (active) | 35.5% | 34% | 99% (active) | 78.4% (active) | 92% (active) | 99% (active) | 93.6% (active) |
| COC(O)C(=O)c1c2c(cc3c1CC1(Cc4cc5c(cc4C1)CCC5)C3)CCC2 (configuration not stated) | 69% | 98% (active) | 69% | 99% (active) | 99% (active) | 80.5% (active) | 94% (active) | 98% (active) | 83.2% (active) | 99% (active) | 98% (active) | 87.6% (active) | 99% (active) | 98% (active) | 88.5% (active) | 99% (active) | 98% (active) | 90.5% (active) |
| CCOC1=C(NC(C)=O)C(=O)c2ccccc2C1=O | 5% | 97% (active) | 99% (active) | -7% | 97% (active) | 85.9% (active) | -2% | 98% (active) | 97.3% (active) | 60% | 97% (active) | 83.3% (active) | 8% | 97% (active) | 94.7% (active) | 2% | 98% (active) | 97.7% (active) |
